Inconclusive results are not listed. The source made the active and inactive calls. The calls were made as follows: active = hit-call score of the fitted dose curve at least 0.9, where 1 is the maximum; inconclusive = response in the unintended direction; inactive = score below 0.9.
Experiments:
[1] = target: human Mitogen-Activated Protein Kinase 1 (MAPK 1), MAPK1 (gene 5594) (UniProt P28482); experiment: NVS_ENZ_hMAPK1: NovaScreen (NVS) Enzymatic Assay for human Mitogen-Activated Protein Kinase 1 (MAPK 1) (AID 2283175)
Outline: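 Cell-free recombinant human MAPK1 enzymatic assay, fluorescence/electrophoretic mobility shift read at 1 h; loss of signal vs DMSO. Primary screen in duplicate at 25 uM; actives (e.g. ≥30% inhibition) run as concentration-response up to 50 uM.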

[2] = target: human Aurora Kinase A - serine/threonine-protein Kinase 6 (AurA), AURKA (gene 6790) (UniProt O14965); experiment: NVS_ENZ_hAurA: NovaScreen (NVS) Enzymatic Assay for human Aurora Kinase A - serine/threonine-protein Kinase 6 (AurA) (AID 2283142)
Outline: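 Recombinant human AurA activity read by fluorescence after mobility-shift separation of product from substrate; 1 hour incubation. Chemicals first run in duplicate at 25 uM, then concentration series to 50 uM if over threshold; fitted relative to DMSO.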

Sequence of human Mitogen-Activated Protein Kinase 1 (MAPK 1), MAPK1 (gene 5594) (P28482 whole entry, looked up): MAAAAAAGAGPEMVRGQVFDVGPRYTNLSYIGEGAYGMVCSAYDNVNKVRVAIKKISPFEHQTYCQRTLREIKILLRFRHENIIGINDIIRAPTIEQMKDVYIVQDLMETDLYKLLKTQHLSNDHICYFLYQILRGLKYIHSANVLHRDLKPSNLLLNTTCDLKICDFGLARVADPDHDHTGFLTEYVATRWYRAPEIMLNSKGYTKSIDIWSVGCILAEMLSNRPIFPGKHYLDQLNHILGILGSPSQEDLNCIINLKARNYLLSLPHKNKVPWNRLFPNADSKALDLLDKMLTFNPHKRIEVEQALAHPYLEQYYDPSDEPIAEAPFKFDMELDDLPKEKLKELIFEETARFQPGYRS
Sequence of human Aurora Kinase A - serine/threonine-protein Kinase 6 (AurA), AURKA (gene 6790) (O14965 whole entry, looked up): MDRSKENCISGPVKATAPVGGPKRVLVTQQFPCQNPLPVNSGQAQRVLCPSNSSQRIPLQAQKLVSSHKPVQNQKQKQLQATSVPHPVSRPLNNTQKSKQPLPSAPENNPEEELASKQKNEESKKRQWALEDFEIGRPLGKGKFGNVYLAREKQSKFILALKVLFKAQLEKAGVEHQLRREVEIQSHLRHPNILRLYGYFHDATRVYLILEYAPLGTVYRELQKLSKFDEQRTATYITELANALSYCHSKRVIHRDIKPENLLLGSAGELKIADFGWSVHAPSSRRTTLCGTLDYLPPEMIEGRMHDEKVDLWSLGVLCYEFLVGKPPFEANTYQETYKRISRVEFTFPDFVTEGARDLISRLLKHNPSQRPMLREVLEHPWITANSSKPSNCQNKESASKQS

SMILES | outcome [1] | AC50 [2]
CC(C)(c1ccc(O)cc1)c1ccc(O)cc1 | inactive | –
Oc1ccc2ccccc2c1 | – | 36.6 µM (active)
